Experimental data as given in PubChem BioAssay AID720595 (Broad Institute, 2013).
Entries with a potency or affinity are not part of this list. Activity calls are given as the source filed them.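 The calls were made as follows: active = every repeat test gives a fitted half-maximal cytotoxic concentration no higher than twice the top valid dose; inconclusive = repeats disagree, or a flat partial loss or poor fit; inactive = the rest, including signal rising instead.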

Experiment: HEK293T cell cytotoxicity, dose response, cytotoxicity control, CellTiter-Glo luminescence, dry powder, set 2 (AID 720595)

Row | SMILES | outcome
1 | COc1ccc(-c2nnc(NC(=O)c3ccc(S(=O)(=O)N4CCC(C)CC4)cc3)o2)cc1 | inactive
2 | O=C(CSc1ccc(-c2ccccn2)nn1)N1CCCC1 | inactive
3 | Cc1c(C(=O)N(C)C)sc2nc(-c3ccccn3)[nH]c(=O)c12 | inactive
4 | Cc1ccc(S(=O)(=O)CCc2nnc(NC(=O)c3ccccc3)s2)cc1 | inactive
5 | Cc1ccc(C(=O)Nc2nc(-c3ccccc3)cs2)o1 | inactive
6 | O=C(Nc1nc(-c2ccncc2)cs1)c1ccco1 | inactive
7 | c1ccc(-c2nc(-c3ccncc3)n[nH]2)nc1 | inactive
8 | O=C(CSc1ccc(-c2ccccn2)nn1)NC1CCCCC1 | inactive
9 | O=C(CSc1ccc(-c2ccccn2)nn1)Nc1nccs1 | inactive
10 | CC1CCN(S(=O)(=O)c2ccc(C(=O)Nc3nnc(-c4ccno4)o3)cc2)CC1 | inactive
11 | COC(=O)c1ccc(NC(=O)CSc2ccc(-c3ccccn3)nn2)cc1 | inactive
12 | CC1CCN(S(=O)(=O)c2ccc(C(=O)Nc3nnc(-c4ccccn4)o3)cc2)CC1 | inactive
13 | CC(C)Cc1nnc(NC(=O)c2cccc(S(=O)(=O)N3CCOCC3)c2)s1 | inactive
14 | Cc1nnc(NC(=O)c2ccc(S(=O)(=O)N3CCCCC3)cc2)o1 | inactive
15 | CC1CCN(S(=O)(=O)c2ccc(C(=O)Nc3nnc(-c4cccs4)o3)cc2)CC1 | inactive
16 | O=C(Nc1nc(-c2ccccn2)cs1)c1ccc(S(=O)(=O)N2CCOCC2)cc1 | inactive
17 | O=C(Nc1nnc(C2=COCCO2)o1)c1ccc(S(=O)(=O)N2CCCCC2)cc1 | inactive
18 | FC(F)(F)c1cc(-c2nn[nH]n2)cc(C(F)(F)F)c1 | inactive
